Source: PubChem BioAssay
Most compounds without a hit are left out; they make up all but 12% or so of the library.
FMDV inh: blocks foot and mouth disease virus. FMDV antiviral cell-based qHTS. Potency, µM (doses to about 57.9 µM), for the others: at the highest dose activity change, negative = inhibition, most hits filed as inhibitors. hit rate 1.2% among 410,000. AID 1159524; calls by dose curve; tested in HEK293T cells; note: read-out not given here; potency is the fitted concentration of half-maximal effect; % is set by controls: 0 for no effect and ±100 for the full control effect; nearly all actives have a fitted effect of over 45% in size
Shiga toxin inh: inhibitors of Shiga toxin in Vero cells; hit rate 9.2% among 290,000; Vero cells, Shiga toxin protein synthesis inhibition reporter; inhibition, % at 38.7 µM; in the data active = inhibition mostly above about 28%, no sharp cut-off; inactive = mostly below about 43%; note: 0% is about no effect
Sm TGR block: blocks Schistosoma mansoni thioredoxin glutathione reductase; hit rate 3% among 360,000; Q962Y6; Potency, µM (titrated, usually from 114 µM), for the others: top-dose activity change, negative = inhibition, actives largely listed as inhibitors; purified TGR, DTNB reduction, TNB absorbance 405 nm; active = well fitted inhibition curve with a large enough effect; inconclusive = small, poorly fitted or top-dose-only effect; inactive = no such curve, though single readings can be large or run the other way; note: potency is the fitted concentration of half-maximal effect; % is set by controls: 0 for no effect and ±100 for the full control effect; nearly all actives have a fitted effect of over 60% in size
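Kinetic colorimetric format: TGR-catalysed, NADPH-driven DTNB reduction monitored via TNB absorbance. Enzyme dispensed at 20 nM; compound exposure 15 min at room temperature before reaction start.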
Cycloheximide cs: affects cycloheximide protein synthesis inhibition readout, counter-screen; max response, %; AID 2314; cell reporter, cycloheximide protein synthesis inhibition counterscreen; hit rate 12% among 300,000; in the data active = max response mostly above about 13%, no sharp cut-off; inactive = mostly below about 14%; note: read at 38.3 µM for the half of the compounds with a filed dose; 0% is about no effect
Starred values were filed as active, the others as inactive; u = inconclusive; x = no result shown; [ ] = another dose, or the depositor's remark.

SMILES	FMDV inh	Shiga toxin inh	Sm TGR block	Cycloheximide cs
Cc1cccc(NC(=S)/N=C(\N)Nc2nc(C)c3ccccc3n2)c1	-9%	50	6%	30*
COc1ccc(-c2nnc(Nc3nc4c(OC)cccc4s3)o2)cc1	16%	-5	-18%[11.4 µM]	-4
N#Cc1ccc(NC(=O)COCc2cc(-c3ccc(F)cc3)on2)cc1	0%	x	5%	x
COc1ccc(C(=O)Oc2c(CN3CCOCC3)cc(Cl)c3cccnc23)cc1OC	-6%	x	x	x
Cc1ccccc1CN1C(=O)c2ccccc2S(=O)c2ccc(C(=O)NCc3ccc4c(c3)OCO4)cc21 (stereo not given)	0%	x	9%	x
CC1=C(C(=O)Nc2ccccc2)C(c2ccccc2Cl)n2ncc(C(=O)Nc3cccc(C)c3)c2N1 (stereo not given)	-16%	x	6%	x
COc1cccc2c1Oc1ncccc1N(C(=O)Nc1cccc(Cl)c1)C2	-17%	x	5%	x
COc1cccc(N=Nc2c(N)[nH][nH]c2=O)c1	1%	59*	17%	55*
O=C(NCc1ccco1)c1cccc(S(=O)(=O)N2CCOCC2)c1	8%	-12	u	7
[S-]C(=Nc1ccc(Cl)cc1)N[n+]1ccccc1	-1%	37*	-6%	30*
Cc1ccc(NC(=O)CSc2nccn2C)cc1F	27%	-14	-9%	9
COC(=O)Nc1nnc(-c2ccncc2)s1	25%	5	8%	3
CCO[C@H]1OC(C(=O)NC2CC2)=C[C@@H](c2c[nH]c3ccccc23)[C@@H]1CCCO	-15%	-6	9%	-2
COc1ccc(/C=C/c2noc(-c3ccccc3O)n2)cc1	0%	83*	1%	56*
COc1ccc(C(CC(=O)NCc2ccco2)c2ccc(F)cc2)cc1 (stereo not given)	u	-6	-9%	1
CN1CCN(C(c2ccccc2)c2sc3nc(-c4ccco4)nn3c2O)CC1 (stereo not given)	-9%	x	12%	x
O=C(O)CCC(=O)Nc1sc2c(c1C(=O)Nc1ccccc1)CCCCC2	-14%	40*	-10%	10
COC(=O)c1noc(-c2ccc(C)cc2)n1	3%	-6	-1%	-1
Cn1ccnc1SCC(=O)Nc1ccc2nc(SCC(=O)NC3CC3)sc2c1	11%	113*	2%	33*
CCOc1ccccc1NC(=O)N1CCc2c(sc(C)c2CC)C1c1ccccc1 (stereo not given)	-24%	x	-2%	x
Clc1cccc(Cl)c1C1Nc2cccc3cccc(c23)N1	-23%	5	3.2µM*	3
COc1cccc(CNC(=O)CSC2=Nc3ccccc3N=C(c3ccc(F)cc3)C2)c1	0%	x	31%	x
CN(C)/C=C/C(=O)c1cnc(-c2cccc(Cl)c2)s1	54%	67*	-12%	25*
COc1ccc(-c2nnc3n2N=C(c2ccc(OC)c(OC)c2)CS3)cc1	x	-4	x	3
COc1cc(/C=C/C(=O)O)ccc1O	-6%	x	x	x
SMILES	FMDV inh	Shiga toxin inh	Sm TGR block	Cycloheximide cs
O=C(O)c1ccccc1Nc1ccc(OC(F)F)cc1	0%	43*	-10%	35*
N#C/C(=C\c1cccs1)Sc1nc2ccccc2s1	20%	44*	-7%	31*
O=C(O)c1ccc2c3n(nc2c1)-c1ccc(Cl)cc1CO3	7.9µM*	54*	18%	42*
CC1=C(C(N)=O)C(c2ccc(C)o2)C(C(N)=O)=C(C)N1	-26%	13	45µM*	-3
COc1ccc(-n2nc3c(c2NC(=O)CC(C)C)CS(=O)C3)cc1 (stereo not given)	0%	-2	-13%	10
CCC(=O)Nc1ccc2c(c1)ncn2-c1ccccc1	15%	85*	14%	33*
CCOc1ccccc1NC(=O)CC1(CC(=O)N2CCOCC2)CCCC1	-31%	x	40µM*	x
C/C(=N\NC(=O)c1ccccc1)c1c(C)[nH]n(-c2ccccc2)c1=O	-3%	61*	-10%	49*
CCOc1cc(CNc2ccc(N3CCCCC3)cc2)cc(Br)c1OCC(=O)NC(C)(C)C	32µM*	22	-17%	14*
CN(C)c1ccc(/C=N\Nc2ccccn2)cc1	22%	47*	-10%	24*
